Measurements taken from publication PMC4666376, “Characterisation of aptamer–target interactions by branched selection and high-throughput sequencing of SELEX pools”.

biological target: PAI-1 wild type, active (human, UniProt P05121 24-402); test: branched SELEX with high-throughput sequencing; PAI-1 immobilised on polyclonal anti-PAI-1 antibody; HBS (10 mM HEPES pH 7.4, 140 mM NaCl), 2 mM MgCl2, 2 mM CaCl2, 0.1% BSA; RNA pool 100 nM; PAI-1 captured on antibody-coated wells; 45 min; binding temperature not stated (PAI-1 capture at room temperature); high values mean tight binding; conditions: protein: recombinant; tags: N-terminal His6; structured_RNA; 2'-F pyrimidines;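 also: Pool frequency after one selection round with this target divided by frequency before selection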
Sequence (P05121 24-402): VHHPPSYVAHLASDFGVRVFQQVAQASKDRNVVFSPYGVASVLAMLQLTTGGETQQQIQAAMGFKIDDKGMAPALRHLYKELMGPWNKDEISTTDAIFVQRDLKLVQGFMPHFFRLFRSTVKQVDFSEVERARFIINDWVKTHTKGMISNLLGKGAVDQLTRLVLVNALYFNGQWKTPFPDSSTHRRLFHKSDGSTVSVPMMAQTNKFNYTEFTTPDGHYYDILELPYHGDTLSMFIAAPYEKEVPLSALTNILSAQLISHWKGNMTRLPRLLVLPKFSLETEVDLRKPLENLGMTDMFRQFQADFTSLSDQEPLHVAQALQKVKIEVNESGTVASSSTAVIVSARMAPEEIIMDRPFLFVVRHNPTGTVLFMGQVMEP

Going from “GGGGCCACCAACGACAUUGAACGUAAGGAGAGUGCGCUUACCGCACAAUGUUUGUUGAUAUAAAUAGUGCCCAUGGAUC” to “GGGGCCACCAACGACAUUUUGUAGGUGUCAACUACCGACCGUCGUUUGCAUUAGUUGAUAUAAAUAGUGCCCAUGGAUC”, the binding signal rises from 0.43 enrichment factor to 1.24 enrichment factor.

Going from “GGGGCCACCAACGACAUUACAUACCGUAGGGCAGAUCGCCUGACUAGUAAUACGUUGAUAUAAAUAGUGCCCAUGGAUC” to “GGGGCCACCAACGACAUUGUGACCCACCAUUAUAUGGUGACUAGUAGCGUGUUGUUGAUAUAAAUAGUGCCCAUGGAUC”, the binding signal falls from 0.24 enrichment factor to 0.17 enrichment factor.

Compared with “GGGGCCACCAACGACAUUGCUGUGCUAAUCGGUCUUCCGACGCAUAUUCGAAUGUUGAUAUAAAUAGUGCCCAUGGAUC”, “GGGGCCACCAACGACAUUGCCGUAGGCGAUAAUACAUCGCUGAUCAUUUGUACGUUGAUAUAAAUAGUGCCCAUGGAUC” is higher in binding signal: 0.63 enrichment factor for the first, 2.34 enrichment factor for the second.

Compared with “GGGGCCACCAACGACAUUACCAUGUAGGCGUAAUUUCACGCUGACCAAGUGUUGUUGAUAUAAAUAGUGCCCAUGGAUC”, “GGGGCCACCAACGACAUUGACCCGUAGUGUCUUACUACGACUUGUAGAUGUUGUUGAUAUAAAUAGUGCCCAUGGAUC” is lower in binding signal: 1.19 enrichment factor for the first, 0.5 enrichment factor for the second.

First: GGGGCCACCAACGACAUUAUCGACCAUAACGUAGCGGGCUUUCCCGUGAUCAGGUUGAUAUAAAUAGUGCCCAUGGAUC
Second: GGGGCCACCAACGACAUUGCCGUAGUUUCUCGAUUCCCAGAGAGACGAUCGAUGUUGAUAUAAAUAGUGCCCAUGGAUC
The binding signal of the first is lower: 0.91 enrichment factor for the first, 4.28 enrichment factor for the second.

Compared with “GGGGCCACCAACGACAUUCGACCAGACGACAAGUCGUCGCACCGUAGAGUGUAGUUGAUAUAAAUAGUGCCCAUGGAUC”, “GGGGCCACCAACGACAUUACGAACUUGUAGGCACGAAUACGCCGACCUCUAAUGUUGAUAUAAAUAGUGCCCAUGGAUC” is higher in binding signal: 0.15 enrichment factor for the first, 1.25 enrichment factor for the second.

First: GGGGCCACCAACGACAUUAUGCCGUAGGCGCUAGAUGUGCCGAUCAUAAUGCAGUUGAUAUAAAUAGUGCCCAUGGAUC
Second: GGGGCCACCAACGACAUUACACUGUAGAGAAUACCCAAUUCUCGACUAGAUGCGUUGAUAUAAAUAGUGCCCAUGGAUC
The binding signal of the first is lower: 0.5 enrichment factor for the first, 0.74 enrichment factor for the second.

Going from “GGGGCCACCAACGACAUUGAUCACUAAGGUUAGACCGGAGUGCCGUAGAAUGCGUUGAUAUAAAUAGUGCCCAUGGAUC” to “GGGGCCACCAACGACAUUCUGGGCCGUAGGCGAUAUUAGCCGAUCCCAGAAGAGUUGAUAUAAAUAGUGCCCAUGGAUC”, the binding signal rises from 0.88 enrichment factor to 1.43 enrichment factor.

Going from “GGGGCCACCAACGACAUUUCCGUGAGGAUCUAUGUUGUGGAAAACAACAGUUCGUUGAUAUAAAUAGUGCCCAUGGAUC” to “GGGGCCACCAACGACAUUGGUAAUGGUGUGAAUUAACCUUAAGCCUAUUGGUUGUUGAUAUAAAUAGUGCCCAUGGAUC”, the binding signal falls from 1.09 enrichment factor to 0.22 enrichment factor.

Going from “GGGGCCACCAACGACAUUCUAAGUUCGUCCUACUUACUCUUGUAGGUCUGAAUGUUGAUAUAAAUAGUGCCCAUGGAUC” to “GGGGCCACCAACGACAUUGAACUUGUAGUACCUGUAUUGGGUAUGACCUCAGUGUUGAUAUAAAUAGUGCCCAUGGAUC”, the binding signal falls from 16.4 enrichment factor to 1.61 enrichment factor.

Going from “GGGGCCACCAACGACAUUAAGUUCGUCCCGCAUGGUACGAUGCGGGUCUAUGCGUUGAUAUAAAUAGUGCCCAUGGAUC” to “GGGGCCACCAACGACAUUGAUCAACGAUCACCAUGAUACACAUGGAUCACGUAGUUGAUAUAAAUAGUGCCCAUGGAUC”, the binding signal falls from 6.47 enrichment factor to 0.62 enrichment factor.

First: GGGGCCACCAACGACAUUGAGUCUCCUACACGCGUAGGUAAGUUCGUCUCAUUGUUGAUAUAAAUAGUGCCCAUGGAUC
Second: GGGGCCACCAACGACAUUCGGGACUACGUAGGCGGAUUCGCCGAUUACCCGUUGUUGAUAUAAAUAGUGCCCAUGGAUC
The binding signal of the first is higher: 3.79 enrichment factor for the first, 0.7 enrichment factor for the second.

“GGGGCCACCAACGACAUUCACCACGUAGUGAAACUUUCACGACUAGAAUGUAAGUUGAUAUAAAUAGUGCCCAUGGAUC” and “GGGGCCACCAACGACAUUCUACGUCGUAGUCGCUUAGCGAUGACCGUUAGAUGUUGAUAUAAAUAGUGCCCAUGGAUC” are the same in binding signal: 0.74 enrichment factor for the first, 0.74 enrichment factor for the second.

First: GGGGCCACCAACGACAUUAAGUUCGUCCCCGUAAGCUCUUACGGGGUCUAUGCGUUGAUAUAAAUAGUGCCCAUGGAUC
Second: GGGGCCACCAACGACAUUUGCGUAAGCAACCUUGGUGUUAUAUUCACCAGAUCGUUGAUAUAAAUAGUGCCCAUGGAUC
The binding signal of the first is higher: 5.92 enrichment factor for the first, 0.63 enrichment factor for the second.

Going from “GGGGCCACCAACGACAUUACGUAGCAUGAUGAGUUUCUCGUCGGCGAUCAGUUGUUGAUAUAAAUAGUGCCCAUGGAUC” to “GGGGCCACCAACGACAUUAUUUUCCGGUCGUUUAGGUGUUCAACACUCCGGAUGUUGAUAUAAAUAGUGCCCAUGGAUC”, the binding signal rises from 0.98 enrichment factor to 8.72 enrichment factor.

Compared with “GGGGCCACCAACGACAUUGAGUCUAGACAAAAUUGUCUUAAGUUCGUCUUAAUGUUGAUAUAAAUAGUGCCCAUGGAUC”, “GGGGCCACCAACGACAUUAAGUUUCGUCCGGAUCGUGCAAUCCGGUCUAUGUGGUUGAUAUAAAUAGUGCCCAUGGAUC” is lower in binding signal: 7.89 enrichment factor for the first, 4.02 enrichment factor for the second.

First: GGGGCCACCAACGACAUUUCGACUUGUAGACGAUAUUCGUCGACUCGAAGAGCGUUGAUAUAAAUAGUGCCCAUGGAUC
Second: GGGGCCACCAACGACAUUCUCGAGAGAGACCUUCCUCGUUAUACGGGGAGUUCGUUGAUAUAAAUAGUGCCCAUGGAUC
The binding signal of the first is lower: 0.51 enrichment factor for the first, 0.56 enrichment factor for the second.

Compared with “GGGGCCACCAACGACAUUCGUGUUGUAUCUGUUAUACAGCAUGUUAUUUGUGCGUUGAUAUAAAUAGUGCCCAUGGAUC”, “GGGGCCACCAACGACAUUACGUAGGUAGCAUUUAUAUGCUUGACCGAUCAAUCGUUGAUAUAAAUAGUGCCCAUGGAUC” is lower in binding signal: 3.72 enrichment factor for the first, 1.07 enrichment factor for the second.
